Most compounds without a hit are left out; they make up all but 21% or so of the library.
Pf growth 96h – Primary qHTS for delayed death inhibitors of the malarial parasite plastid, 96 hour incubation; P. falciparum luciferase reporter growth, 96 h; Potency, µM (top dose mostly 28.7 µM), inactives show at the top dose activity change, negative = inhibition, most hits filed as inhibitors; hit rate 6.9% among 320,000; AID 504834, 2011; note: potency is the fitted concentration of half-maximal effect; % is set by controls: 0 for no effect and ±100 for the full control effect
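Cell-based qHTS: luciferase-tagged P. falciparum in erythrocytes (2% hematocrit, 0.05% parasitemia final) incubated with compounds for 96 hours, 37 C, 5% CO2; luciferase detection reagent then added and luminescence measured.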
Shiga inhibitor – A qHTS for Small Molecule Inhibitors of Shiga Toxin; Vero cells, Shiga toxin protein synthesis inhibition reporter; AID 2315, 2010; hit rate 9.2% among 290,000; inhibition, % at 38.7 µM; in the data active = inhibition mostly above about 28%, no sharp cut-off; inactive = mostly below about 43%; note: 0% is about no effect
Pf growth 48h – Primary qHTS for delayed death inhibitors of the malarial parasite plastid, 48 hour incubation; P. falciparum luciferase growth in erythrocytes, 48 h; Potency, µM (series often up to 28.7 µM), without a hit: at the highest dose activity change, negative = inhibition, most hits filed as inhibitors; hit rate 5.9% among 310,000; AID 504832, 2011; note: potency is the fitted concentration of half-maximal effect; % is set by controls: 0 for no effect and ±100 for the full control effect
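Firefly luciferase activity from engineered P. falciparum reports growth; inhibitors lower the luminescent signal. Cultures contained 2% hematocrit erythrocytes at 0.1% final parasitemia.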
CHX counter – Cycloheximide Counterscreen for Small Molecule Inhibitors of Shiga Toxin. cell reporter, cycloheximide protein synthesis inhibition counterscreen. max response, %. hit rate 12% among 300,000; in the data active = max response mostly above about 13%, no sharp cut-off; inactive = mostly below about 14%; note: read at 38.3 µM for the half of the compounds with a filed dose; 0% is about no effect
The depositor's hits bear a star; i = inactive; ? = inconclusive; . = no result given; + = active, no number; [ ] = another dose, or the depositor's remark. Unless noted, calls come from the whole dose curve; as a rule, active = well fitted inhibition curve with a large enough effect; inconclusive = small, poorly fitted or top-dose-only effect, or another doubt; inactive = no such curve, though single readings can be large or run the other way.

SMILES | Pf growth 96h | Shiga inhibitor | Pf growth 48h | CHX counter
Cc1nnc2ccc(-c3cccc(NS(=O)(=O)c4ccccc4[N+](=O)[O-])c3)nn12 | 2.9µM* | . | 52% | .
CN1CCN(c2ccc(S(=O)(=O)N3CCCCC3)cc2NC(=O)c2ccc(C#N)cc2)CC1 | ? | -3 | ? | -3
CC(=O)Nc1ccc(CN2CCCCCC2)cc1 | 0% | -6 | 13% | 0
COc1ccc(CCN(Cc2ccccn2)C(=S)Nc2cccc(C)c2)cc1OC | -24% | -5 | 12µM* | -1
CC1CCCCC1NC(=O)/C(C#N)=C/c1ccccc1F (stereo unspecified) | 12µM* | 11 | ? | 9
CCOC(=O)c1ccc(N2CN(CCc3ccccc3)CNC2=S)cc1 | i | -4 | 19% | 1
CN(C)c1ccc(C(=O)c2ccc(N(C)C)c(N)c2)cc1N | -1% | 75 | 17% | 28*
O=C(O)Cc1ccc(NC(=O)Nc2cccc(Cl)c2)cc1 | 71% | -9 | 3% | -3
C=CCN(C(=O)CSc1nnnn1C)c1nc(-c2ccccc2)cs1 | 78% | . | 37% | .
O=C(C1CCN(S(=O)(=O)c2ccccc2)CC1)N1CCN(Cc2ccccc2)CC1 | ? | -6 | 0% | -2
Cc1ccc(CC(=O)N/N=C/c2ccc(OC(=O)c3ccc([N+](=O)[O-])cc3)cc2)cc1 | ? | -12 | -4% | -1
CCNC(=S)N/N=C/c1cn(Cc2ccc(F)cc2)c2ccccc12 | ? | -13 | ? | 0
O=C(O)c1cccc(CSc2n[nH]c(-c3ccc(Cl)cc3Cl)n2)c1 | ? | 36 | 15% | 13
COc1ccc(NC(=S)N(C)CC2COc3ccccc3O2)cc1 (stereo unspecified) | 40% | 73* | 40% | 24*
COc1cccc(-c2nn(-c3ccc(C)cc3)cc2C(=O)N2CCN(C3CCS(=O)(=O)C3)CC2)c1 (stereo unspecified) | -10% | . | ? | .
CC(/C=N/NC(=O)c1ccccc1F)=C\c1ccccc1 | 21% | 107* | 46% | 47*
Cc1ccc(-n2c(C)cc(/C=C3\NC(=O)NC3=O)c2C)c(C)c1 | 13µM* | 1 | 13µM* | 13
CCC(C)n1c(=O)[nH]c(C)c(Br)c1=O (stereo unspecified) | . | -14 | . | -2
CN(C(=O)COC(=O)c1nc(-c2ccccc2)n(-c2ccccc2)n1)C1CCS(=O)(=O)C1 (stereo unspecified) | 39% | -8 | 10% | -4
c1ccc2c(c1)-c1cccc3c1c-2cc1ccccc13 | -5% | . | 78% | .
O=C(CNC(=O)c1ccco1)NCC(=O)OCC(=O)c1ccc(Cl)c([N+](=O)[O-])c1 | 33% | -7 | 12% | -1
O=C(NCc1ccc(F)cc1)C(c1cccnc1)N(C(=O)c1csnn1)c1ccccc1 (stereo unspecified) | 10µM* | -7 | -26% | -4
COc1ccc2cc(CN(CC3CCCO3)C(=S)NCc3ccco3)c(=O)[nH]c2c1 (stereo unspecified) | 26% | -8 | 9.3µM* | -1
N/C(=N\OC(=O)c1ccc2c(c1)OCO2)c1cccc(Br)c1 | 1% | 87* | 36% | 30*
Cc1c(-n2c(-c3ccccc3)nc3ccccc3c2=O)c(=O)n(-c2ccccc2)n1C | ? | 12 | 5% | 9
SMILES | Pf growth 96h | Shiga inhibitor | Pf growth 48h | CHX counter
Cc1cc(C)c2c(NC(=S)NC(=O)c3ccccc3)nn(C)c2n1 | -3% | -16 | ? | 8
Cc1ccc(C)c(-n2cc(CNC(C)Cn3cncn3)c(-c3ccccc3)n2)c1 (stereo unspecified) | ? | -17 | 13µM* | -1
COc1ccc(NC(=O)N2CCCC2C(=O)NCCc2ccccc2)cc1 (stereo unspecified) | 220% | 35 | 64% | 1
C=CCn1c(SCC(C)=O)nc2scc(-c3ccc(C)o3)c2c1=O | 14% | 19* | 143% | 20*
O=C(Cn1cnc2ccccc2c1=O)N/N=C/c1ccc(Br)cc1 | 64% | 21 | 9% | 1
Cc1cc(C(=O)N/N=C/c2cccn2C)n[nH]1 | 93% | + | 106% | 33*
Cc1nn(-c2ccc(C(=O)O)cc2)c(C)c1Oc1ccccc1O | -25% | -6 | . | -2
O=C(CC1CCCCC1)Nc1ccc(-c2ccc3nncn3n2)cc1 | -23% | -6 | -9% | 6
COc1ccccc1C(CNC(=O)c1ccc(S(=O)(=O)N2CCCCC2)cc1)N(C)C (stereo unspecified) | 3% | . | ? | .
CCOC(=O)Cc1csc(NC(=O)C(CC(C)C)NC(=O)C2CCCCC2)n1 (stereo unspecified) | ? | -5 | ? | -2
O=C(CNc1cccc(C(F)(F)F)c1)N/N=C/c1ccccc1C(=O)O | -1% | -3 | ? | 1
CCOC(=O)/C(C#N)=C/c1cc(C)n(-c2ccccc2)c1C | -25% | 111* | . | 50*
Cc1ccc(SCc2ccc(C(=O)Nc3ccccc3C(=O)NC(C)C)cc2)cc1 | 423% | 2 | -5% | -2
COc1ccc(Cc2noc(CN(C)CCN3CCc4ccccc4C3)n2)cc1OC | 7.4µM* | -3 | -70% | 6
Cc1nn(-c2ccccc2)c2[nH]c(=O)c(CNc3ccc4c(c3)OCCO4)cc12 | 0%[5.75 µM] | 113* | 48% | 42*
CCCn1c(O)c(C=Nc2ccccc2)sc1=S | ? | 44* | 18% | 36*
CC(=O)N1CCCc2cc(S(=O)(=O)N3CCCC(C)C3)ccc21 (stereo unspecified) | ? | -4 | -12% | -5
O=C(NCCc1cccs1)C1CC(c2c(Cl)cccc2Cl)=NO1 (stereo unspecified) | ? | 46 | 45% | 40*
COc1cccc2cc(-c3csc(CCn4nc(C)cc4C)n3)c(=O)oc12 | ? | 29 | ? | 10
CN1C(=O)COc2c(C(=O)NC3CN4CCC3CC4)cc(Cl)cc21 (stereo unspecified) | 4.8µM* | 20 | 5% | -7
CCCCCOc1ccc(C(=O)CCN2CCOCC2)cc1 | 2.3µM* | . | ? | -4
CC(C)(C)c1ccc(OCCC(=O)NNC(=O)c2ccncc2)cc1 | 10% | . | 2% | .
Cc1ccc(-c2noc(CCC(=O)N3CCCC3)n2)cc1 | 32% | 46* | 53% | 27*
Cc1nc(Cl)sc1C(=O)Nc1cccc(Cl)c1C | -9% | 14 | -8% | 10
COc1ccc(-c2c(C)nn(-c3ccccc3)c2N)cc1 | 103% | 51 | . | 23*
SMILES | Pf growth 96h | Shiga inhibitor | Pf growth 48h | CHX counter
Cc1cc(=O)oc2cc(NC(=O)c3ccnn3C)ccc12 | ? | 26 | 88% | 17*
Cc1oc2c(cc(NS(=O)(=O)c3ccc(C(C)C)cc3)c3ccccc32)c1C(=O)O | ? | -14 | 17% | -6
CN1C(=O)C(C)(C)c2cc(S(=O)(=O)N3CCCC(C(=O)NCc4ccc(F)cc4)C3)ccc21 (stereo unspecified) | 10µM* | 6 | ? | -2
COc1cc2c(cc1OC)-c1cc(Nc3ccccc3)nc(=O)n1CC2 | ? | 1 | ? | -4
Cc1cc(C(=O)OCC(=O)N2CCN(C(=O)c3ccco3)CC2)c(C)n1-c1ccc(F)cc1 | 21% | 3 | 12µM* | 1
Cc1cc(C(=O)NCCC2=CCCCC2)no1 | 20% | 91* | 20% | 45*

Compound activity as filed in PubChem.
